Laboratory results as given in PubChem BioAssay (NCI).
Where “and” joins values, the source holds several entries; their conditions need not be identical. Equal values may be shown once. About 83,000 compounds went through this panel and 20% of them were active in at least one assay; those are over-represented in the sample as a whole.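 The test compound was applied at a single concentration to cells in 96-well plates for 48 hours, and percent growth was recorded.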 Calls of active or inactive are those of the source. The calls were made as follows: active = growth percent below 10; inactive = the rest.

Key:
Experiment in all cases: NCI-60 one-dose screen, 48 h (100 = growth as untreated, 0 = no growth, -100 = all killed)
Details in all cases: 10 µM
K-562 leukemia = system: K-562 leukemia
MALME-3M melanoma = system: MALME-3M melanoma
RXF 393 renal = system: RXF 393 renal
UACC-257 melanoma = system: UACC-257 melanoma
SK-MEL-28 melanoma = system: SK-MEL-28 melanoma
SN12C renal = system: SN12C renal
TK-10 renal = system: TK-10 renal
CAKI-1 renal = system: CAKI-1 renal
RPMI-8226 leukemia = system: RPMI-8226 leukemia
BT-549 breast = system: BT-549 breast
MDA-MB-435 melanoma = system: MDA-MB-435 melanoma
HCC-2998 colon = system: HCC-2998 colon
HOP-92 NSCLC = system: HOP-92 NSCLC
SK-MEL-2 melanoma = system: SK-MEL-2 melanoma
A498 renal = system: A498 renal
OVCAR-3 ovarian = system: OVCAR-3 ovarian

Measured: growth

CC1=C2C(=C[C@@](C)(COC(=O)c3ccc(S(=O)(=O)F)cc3)[C@@H]2O)C(=O)[C@](C)(O)C12CC2
active: K-562 leukemia 6.74% | MALME-3M melanoma -56.1% | RXF 393 renal -88.8% | UACC-257 melanoma -52.7% | SK-MEL-28 melanoma -66.3% | SN12C renal -2.35% | TK-10 renal -6.77% | CAKI-1 renal -0.688% | BT-549 breast -88.2% | MDA-MB-435 melanoma -72.2% | HCC-2998 colon -50.6%
inactive: RPMI-8226 leukemia 89.7%

CC1=C(CCC=NNC(N)=O)C2=C(C)C3(CC3)[C@@](C)(O)C(=O)C2=C1
inactive: K-562 leukemia 54.7% | RPMI-8226 leukemia 59.8%
active: MALME-3M melanoma -71.1% | RXF 393 renal -93.6% | UACC-257 melanoma -62.1% | SK-MEL-28 melanoma -48.8% | SN12C renal 1.73% | TK-10 renal -9.84% | CAKI-1 renal 0.975% | BT-549 breast -93.5% | MDA-MB-435 melanoma -27.9% | HCC-2998 colon -73.2%

CC1=C2C(=C[C@@](C)(COC(=O)c3ccc(S(=O)(=O)F)cc3)[C@@H]2OC(=O)c2ccc(S(=O)(=O)F)cc2)C(=O)[C@](C)(O)C12CC2
inactive: K-562 leukemia 23.8% | UACC-257 melanoma 60% | SN12C renal 21% | RPMI-8226 leukemia 67%
active: HOP-92 NSCLC -17.1% | MALME-3M melanoma -57.3% | SK-MEL-28 melanoma 7.54% | TK-10 renal -3.99% | CAKI-1 renal -2.73% | BT-549 breast -90.2% | MDA-MB-435 melanoma 3.18% | HCC-2998 colon -60%

COc1cc2c(O[C@@H]3OC[C@H](O)[C@H](O)[C@H]3O)c3c(c(-c4ccc5c(c4)OCO5)c2cc1OC)C(=O)OC3
inactive: K-562 leukemia 19.3% | MALME-3M melanoma 54.4% | RXF 393 renal 53.6% | UACC-257 melanoma 23.6% | SK-MEL-28 melanoma 40.8% | SK-MEL-2 melanoma 49% | SN12C renal 56.2% | A498 renal 15% | RPMI-8226 leukemia 89.8% | OVCAR-3 ovarian 80.2% | BT-549 breast 31% | MDA-MB-435 melanoma 39.5% | HCC-2998 colon 73.4%

N#Cc1c(-n2c(Br)c(Br)c3cc(Br)ccc32)[nH]c2c(Br)cc(Br)cc12
active: HOP-92 NSCLC -31.4% | K-562 leukemia 7.11% | MALME-3M melanoma -17.4% | RXF 393 renal -31.7% | UACC-257 melanoma -23.8% | SK-MEL-28 melanoma 5.46% | SK-MEL-2 melanoma -61.2% | SN12C renal 0.622% | TK-10 renal -2.55% | CAKI-1 renal -3.39% | A498 renal -73% | RPMI-8226 leukemia -3.21% | BT-549 breast -54.7% | MDA-MB-435 melanoma -0.901% | HCC-2998 colon 2.82%

CC1=C2C(=C[C@@](C)(C=O)[C@@H]2O)C(=O)[C@](C)(O)C12CC2
inactive: K-562 leukemia 24.2% | SN12C renal 26.1% | CAKI-1 renal 12.6%
active: HOP-92 NSCLC -8.36% | MALME-3M melanoma -32.6% | RXF 393 renal -77% | UACC-257 melanoma 6.75% | SK-MEL-28 melanoma -8.99% | SK-MEL-2 melanoma -37.8% | TK-10 renal 2.16% | A498 renal -57% | OVCAR-3 ovarian -10.1% | BT-549 breast -6.13% | HCC-2998 colon -25.1%

CN(CCF)/N=N/c1nc[nH]c1C(N)=O
active: SK-MEL-2 melanoma -20.9%
inactive: HOP-92 NSCLC 77.9% | K-562 leukemia 22.2% | MALME-3M melanoma 37.5% | RXF 393 renal 76.6% | UACC-257 melanoma 53.8% | SK-MEL-28 melanoma 49.3% | SN12C renal 48.4% | TK-10 renal 25.2% | CAKI-1 renal 14.1% | A498 renal 87% | RPMI-8226 leukemia 25.5% | BT-549 breast 85.8% | MDA-MB-435 melanoma 39.6% | HCC-2998 colon 38.7%

COc1cc2c(O[C@@H]3OC[C@H](OC(C)=O)[C@H](OC(C)=O)[C@H]3O)c3c(c(-c4ccc5c(c4)OCO5)c2cc1OC)C(=O)OC3
inactive: MALME-3M melanoma 39.3% | RXF 393 renal 54.4% | TK-10 renal 42.3% | CAKI-1 renal 13.8% | A498 renal 70.6% | OVCAR-3 ovarian 59.4% | BT-549 breast 23.4%
active: HOP-92 NSCLC -13.3% | UACC-257 melanoma -35.8% | SK-MEL-2 melanoma -31.8% | RPMI-8226 leukemia -2.08% | MDA-MB-435 melanoma 4.94%

C/C=C/CC(C)C(O)[C@H](NC(=O)[C@@H]1CCCN1C(=O)C(C)(C)NC(=O)CCCCCCCCC)C(=O)N[C@@](C)(CC)C(=O)N[C@@H](CCC(N)=O)C(=O)N[C@H](CCC(N)=O)C(=O)NC(C)(C)C(=O)N[C@@](C)(CC)C(=O)N[C@@H](CCC(N)=O)C(=O)N[C@H](CC(C)C)C(=O)N[C@H](CO)CC(C)C (stereo partly drawn)
116% (inactive) and -19.6% (active): HCC-2998 colon
99.7% (inactive) and -21.7% (active): CAKI-1 renal
93.8% (inactive) and -92.9% (active): MALME-3M melanoma
103% (inactive) and -46.2% (active): RPMI-8226 leukemia
97.3% (inactive) and -52.9% (active): A498 renal
108% (inactive) and -83% (active): UACC-257 melanoma
90.4% (inactive) and 4.32% (active): K-562 leukemia
105% (inactive) and -93.7% (active): MDA-MB-435 melanoma
101% (inactive) and -44.1% (active): SN12C renal
121% (inactive) and -72.1% (active): SK-MEL-2 melanoma
104% (inactive) and -100% (active): SK-MEL-28 melanoma
129% (inactive) and -75.3% (active): RXF 393 renal
108% (inactive) and -53.4% (active): TK-10 renal
active: OVCAR-3 ovarian 8.27% | BT-549 breast -79.6%
91.5% (inactive) and -58.8% (active): HOP-92 NSCLC

CCC(C)[C@H]1C(=O)O[C@H](C(C)C)C(=O)N(C)[C@@H](C(C)C)C(=O)O[C@H](C(C)C)C(=O)N(C)[C@@H](C(C)C)C(=O)O[C@H](C(C)C)C(=O)N1C (stereo partly drawn)
active: HOP-92 NSCLC -19% | K-562 leukemia 6.74% | SK-MEL-2 melanoma -2.6% | SN12C renal 7.58% | TK-10 renal 8.22% | A498 renal -8.55% | RPMI-8226 leukemia -25.6%
inactive: MALME-3M melanoma 14.7% | RXF 393 renal 22% | SK-MEL-28 melanoma 34.4% | OVCAR-3 ovarian 19.9% | BT-549 breast 14.2% | MDA-MB-435 melanoma 20% | HCC-2998 colon 32.3%

COC1[C@@H]2C[C@H]3C(C)(C)O[C@@](C/C=C(/C)C(=O)O)(C2=O)[C@]32Oc3c(CC=C(C)C)c4c(c(O)c3C(=O)[C@H]12)C=CC(C)(C)O4 (stereo partly drawn)
active: HOP-92 NSCLC -36.4% | K-562 leukemia 2.55% | MALME-3M melanoma -90.2% | RXF 393 renal -81.1% | UACC-257 melanoma -48.2% | SK-MEL-28 melanoma -61.4% | SK-MEL-2 melanoma -65.5% | SN12C renal -16.7% | A498 renal -67.8% | RPMI-8226 leukemia -17% | OVCAR-3 ovarian -90.6% | BT-549 breast -3.07% | MDA-MB-435 melanoma -58.2% | HCC-2998 colon -81.9%

CCCCCCCCCC(=O)N[C@@](C)(CC)C(=O)N1CCC[C@H]1C(=O)N[C@@H](CC(C)C)C(=O)N[C@@](C)(CC)C(=O)N[C@@H](CCC(N)=O)C(=O)N[C@H](CCC(N)=O)C(=O)NC(C)(C)C(=O)NC(C)(C)C(=O)N[C@@H](CCC(N)=O)C(=O)N[C@H](CC(C)C)C(=O)N[C@H](CO)CC(C)C
active: HOP-92 NSCLC -93.1% and -69.1% | MALME-3M melanoma -89.7% and -98.6% | RXF 393 renal -89.1% and -89.3% | UACC-257 melanoma -88.1% and -80.1% | SK-MEL-28 melanoma -97.1% and -100% | SK-MEL-2 melanoma -90.7% and -86% | SN12C renal -86.9% and -98.8% | TK-10 renal -73.6% and -83.4% | CAKI-1 renal -92.4% and -100% | A498 renal -92.4% and -81.1% | RPMI-8226 leukemia -53.6% and -31.8% | OVCAR-3 ovarian -74.5% | BT-549 breast -91% and -85.5% | MDA-MB-435 melanoma -94% and -97.5% | HCC-2998 colon -87.4% and -89.4%
-15.6% (active) and 21.9% (inactive): K-562 leukemia

Cc1ccc(CNc2nc3ccc(OC/C(=C/F)CN)cc3o2)cn1
active: SN12C renal -37.4%
inactive: HOP-92 NSCLC 93.9% | K-562 leukemia 108% | MALME-3M melanoma 105% | RXF 393 renal 69.1% | UACC-257 melanoma 104% | SK-MEL-28 melanoma 107% | SK-MEL-2 melanoma 110% | TK-10 renal 71.9% | CAKI-1 renal 68.3% | A498 renal 58.4% | RPMI-8226 leukemia 105% | OVCAR-3 ovarian 109% | MDA-MB-435 melanoma 99.6% | HCC-2998 colon 111%

CC1=C2C(=C[C@@](C)(COS(C)(=O)=O)[C@@H]2O)C(=O)[C@](C)(O)C12CC2
inactive: SN12C renal 13.8%
active: HOP-92 NSCLC -15.5% | K-562 leukemia 3.56% | MALME-3M melanoma -33% | RXF 393 renal -78.1% | UACC-257 melanoma 0.386% | SK-MEL-28 melanoma -28.4% | SK-MEL-2 melanoma -39.5% | TK-10 renal 5.33% | CAKI-1 renal -31.5% | A498 renal -61% | OVCAR-3 ovarian 7.64% | BT-549 breast -15.9% | HCC-2998 colon -25.7%

COC(=O)[C@H]1[C@@H](O)[C@@]2(O)c3c(OC)cc(OC)cc3O[C@@]2(c2ccc(OC)cc2)[C@@H]1c1ccccc1
active: HOP-92 NSCLC -12.5% | K-562 leukemia 2.1% | MALME-3M melanoma -21.8% | RXF 393 renal -20.3% | SK-MEL-28 melanoma -19.2% | SK-MEL-2 melanoma -45.5% | SN12C renal -11.5% | TK-10 renal -11.9% | CAKI-1 renal -6.21% | A498 renal -31.4% | RPMI-8226 leukemia -9.7% | OVCAR-3 ovarian -9.22% | BT-549 breast -17.5% | MDA-MB-435 melanoma -11.1% | HCC-2998 colon 0.34%

CC(C)=CCc1c2c(c(O)c3c1O[C@]14C(=C[C@@H]5C[C@H]1C(C)(C)O[C@@]4(C/C=C(/C)C(=O)O)C5=O)C3=O)C=CC(C)(C)O2
active: HOP-92 NSCLC -53.6% | K-562 leukemia 2.2% | MALME-3M melanoma -70.4% | RXF 393 renal -85.5% | UACC-257 melanoma -77.2% | SK-MEL-28 melanoma -88.2% | SK-MEL-2 melanoma -75.2% | SN12C renal -26.9% | A498 renal -94.3% | RPMI-8226 leukemia -8.35% | OVCAR-3 ovarian -93.9% | BT-549 breast -11.2% | MDA-MB-435 melanoma -80.1% | HCC-2998 colon -88.1%
